Data from PubChem BioAssay (NCATS).
Results filed as inconclusive are left out. Active and inactive are the calls of the source. Calls follow the shape of the dose curve; as a rule, active = well fitted curve in the direction sought with a large enough effect; inconclusive = small, poorly fitted or top-dose-only effect, or another doubt; inactive = no such curve, though single readings can be large; an effect the other way counts as inactive or inconclusive.

How the values were obtained:
CASKI = assay: Primary qHTS to identify gynecologic anti-cancer compounds using libraries of approved drugs and bioactive compounds (AID 1345084); details: Gynecologic cancer cell panel viability, ATPlite luminescence, 48 h; series mostly up to 57.5 µM; also: nearly all actives have a fitted effect of over 55% in size
In short: (§1)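 In this quantitative HTS, cell killing is estimated from loss of ATP-dependent luciferase light. Cells see five compound concentrations over a 48 h exposure.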

Es-2 = assay: as above; details: Gynecologic cancer cell panel viability, ATPlite luminescence, 48 h; series mostly up to 57.5 µM
In short: as §1

HeLa = assay: as above; details: Gynecologic cancer cell panel viability, ATPlite luminescence, 48 h; series mostly up to 57.5 µM
In short: as §1

Hek293T = assay: as above; details: Gynecologic cancer cell panel viability, ATPlite luminescence, 48 h, control line for the selectivity index; series mostly up to 57.5 µM
In short: as §1

JEG-3 = assay: as above; details: Gynecologic cancer cell panel viability, ATPlite luminescence, 48 h; series mostly up to 57.5 µM
In short: as §1

OV90 = assay: as above; details: Gynecologic cancer cell panel viability, ATPlite luminescence, 48 h; series mostly up to 57.5 µM
In short: as §1

PA-1 = assay: as above; details: Gynecologic cancer cell panel viability, ATPlite luminescence, 48 h; series mostly up to 57.5 µM
In short: as §1

Tov-21-G = assay: as above; details: Gynecologic cancer cell panel viability, ATPlite luminescence, 48 h; series mostly up to 57.5 µM
In short: as §1

Tov112D = assay: as above; details: Gynecologic cancer cell panel viability, ATPlite luminescence, 48 h; series mostly up to 57.5 µM
In short: as §1

CAOV3 = assay: as above; details: Gynecologic cancer cell panel viability, ATPlite luminescence, 48 h; series mostly up to 57.5 µM
In short: as §1

SKOV3 = assay: as above; details: Gynecologic cancer cell panel viability, ATPlite luminescence, 48 h; series mostly up to 57.5 µM
In short: as §1

[1] = qHTS assay to identify inhibitors of the type 1 interferon - major histocompatibility complex class I in skeletal muscle: Counter screen cell viability and HiBit confirmation (AID 1347412); details: iHSKM muscle cells + IFN-b, HiBiT or CellTiter-Glo, 24 h; also: nearly all actives have a fitted effect of over 60% in size
In short: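 CRISPR HLA-B*08:01-HiBit immortalized human myoblasts (C25cl48) stimulated with 4 ng/ml IFN-beta and compounds (12-point 1:3, top 46 uM final) for 24 h at 37 C. Duplicate plates read by HiBit lytic luminescence or CellTiter Glo ATP.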
% is scaled to controls: 0 for no effect and ±100 for the full control effect; potency is read from the fitted curve at half-maximal effect.

O=C(O)[C@@H]1C[C@H]2C[C@@H](CCc3nn[nH]n3)CC[C@H]2CN1
inactive: Potency (CASKI) | Potency (Es-2) | Potency (HeLa) | Potency (Hek293T) | Potency (JEG-3) | Potency (OV90) | Potency (PA-1) | Potency (Tov-21-G) | Potency (Tov112D)

NC(=O)c1cccc2cn(-c3ccc(C4CCCNC4)cc3)nc12 (configuration not stated)
inactive: Potency (CAOV3) | Potency (CASKI) | Potency (HeLa) | Potency (Hek293T) | Potency (JEG-3) | Potency (OV90) | Potency (SKOV3) | Potency (Tov-21-G)

COc1cc2c(cc1O)CC[C@H]1[C@@H]2CC[C@]2(C)[C@H](O)CC[C@@H]12
inactive: Potency (CAOV3) | Potency (OV90)
active: Potency (Es-2) 3.98 µM | Potency (HeLa) 3.16 µM | Potency (SKOV3) 3.16 µM | Potency (Tov112D) 1 µM

CNC(=O)c1cc(Oc2ccc3nc(N[C@@H]4CCCC[C@H]4O)sc3c2)ccn1
inactive: Potency (CAOV3) | Potency (CASKI) | Potency (Hek293T)

CC1(C)CC(=O)C2=C(C1)NC(=S)NC2c1cccc(O)c1 (configuration not stated)
inactive: Potency (OV90)
active: Potency (CAOV3) 3.55 µM | Potency (HeLa) 7.94 µM | Potency (Tov-21-G) 1.26 µM | Potency (Tov112D) 0.891 µM

CCC(C)C(=O)OC1CC(O)C23C4OCC5(C(O)CC2C1(C)C(O)O4)C3C(=O)C(O)C1(C)C(O)(c2ccoc2)CC2OC251 (configuration not stated)
active: Potency (CAOV3) 3.98 µM | Potency (Es-2) 8.91 µM | Potency (OV90) 1.26 µM | Potency (PA-1) 3.16 µM | Potency (SKOV3) 3.16 µM | Potency (Tov112D) 3.55 µM
inactive: Potency (CASKI) | Potency (JEG-3)

CCN1CCN(Cc2ccc(NC(=O)c3ccc(C)c(NC(=O)c4cncc(-c5cccs5)c4)c3)cc2C(F)(F)F)CC1
active: Potency (CAOV3) 10 µM | Potency (CASKI) 10 µM | Potency (Es-2) 2.82 µM | Potency (JEG-3) 25.1 µM | Potency (OV90) 12.6 µM | Potency (PA-1) 1.58 µM | Potency (Tov-21-G) 1.41 µM | Potency (Tov112D) 3.55 µM | Potency ([1]; HiBiT) 5.57 µM | Potency ([1]; Viability) 12.5 µM

C=C(C)C(=O)OC1CC2(C)OC(=CC2=O)C(=C)CC2OC(=O)C(COC)C12 (configuration not stated)
inactive: Potency (CAOV3) | Potency (HeLa) | Potency (JEG-3) | Potency (OV90) | Potency (Tov112D)

COc1cc2ncnc(Nc3ccc(F)c(Cl)c3)c2cc1NC(=O)/C=C/CN1CCCCC1
active: Potency (CAOV3) 22.4 µM | Potency (SKOV3) 10 µM | Potency ([1]; HiBiT) 19.8 µM
inactive: Potency (OV90)

Cc1cc(OCc2nnc(SC3CCCC3)n2-c2cccnc2)ccc1-c1ccc(S(C)(=O)=O)cc1
inactive: activity change, negative = inhibition ([1]; Viability, at 45.9 µM (top of the series)) -25.3%
active: Potency (CAOV3) 31.6 µM | Potency (HeLa) 31.6 µM | Potency (OV90) 1.78 µM | Potency (PA-1) 12.6 µM | Potency (SKOV3) 0.794 µM | Potency (Tov-21-G) 28.2 µM | Potency (Tov112D) 31.6 µM

CC(O)c1cc(C(=O)N[C@@H](C)Cn2ccc(-c3ccc(C#N)c(Cl)c3)n2)n[nH]1 (some centres not stated)
inactive: Potency (CAOV3) | Potency (OV90)

Cc1cc(Nc2ncc3cc(-c4c(Cl)cccc4Cl)c(=O)n(C)c3n2)ccc1F
active: Potency (CAOV3) 3.16 µM | Potency (Es-2) 7.94 µM | Potency (HeLa) 3.55 µM | Potency (PA-1) 3.98 µM | Potency (SKOV3) 3.55 µM | Potency (Tov-21-G) 3.98 µM | Potency (Tov112D) 3.55 µM

CS(=O)(=O)N(CC(=O)NCC1CC1)c1cc(C(F)(F)F)ccc1Cl
inactive: Potency (CAOV3) | Potency (Es-2) | Potency (HeLa) | Potency (Hek293T) | Potency (JEG-3) | Potency (OV90) | Potency (PA-1) | Potency (SKOV3) | Potency (Tov-21-G) | Potency (Tov112D)

CC(=O)N1CCN(C(=O)Cc2ccc(Nc3ncc(F)c(Nc4ccc(C(=O)Nc5ccccc5Cl)cc4)n3)cc2)CC1
inactive: Potency (JEG-3) | Potency (OV90)
active: Potency (CAOV3) 31.6 µM | Potency (HeLa) 7.94 µM | Potency (PA-1) 11.2 µM | Potency (SKOV3) 22.4 µM | Potency (Tov-21-G) 25.1 µM | Potency (Tov112D) 3.98 µM

Cc1cc(-c2cc(O)ccc2Cl)cc2nnc(Nc3ccc(OCCN4CCCC4)cc3)nc12
active: Potency (CAOV3) 11.2 µM | Potency (SKOV3) 28.2 µM

Cc1ccc(C(=O)N(CCCN)C(c2nc3cc(Cl)ccc3c(=O)n2Cc2ccccc2)C(C)C)cc1 (configuration not stated)
active: Potency (CAOV3) 25.1 µM | Potency (CASKI) 25.1 µM
inactive: Potency (OV90)

Cn1nnc(-c2ccc(-c3ccc(N4C[C@H](COP(=O)(O)O)OC4=O)cc3F)cn2)n1
active: Potency (CASKI) 12.6 µM | Potency (OV90) 20 µM
inactive: Potency (CAOV3)

C=C1C(=O)O[C@H]2C1[C@H](OC(=O)/C(=C/CO)COC(=O)/C(C)=C/CO)CC(=C)[C@@H]1CC(=O)[C@@H](C)[C@@H]12 (some centres not stated)
inactive: Potency (CAOV3) | Potency (CASKI) | Potency (HeLa) | Potency (Hek293T) | Potency (OV90) | Potency (Tov112D)

CN(C)c1nc(NC2CCC(NCCc3ccc(Br)cc3OC(F)(F)F)CC2)nc2ccccc12 (configuration not stated)
active: Potency (CAOV3) 3.98 µM | Potency (Hek293T) 25.1 µM | Potency (JEG-3) 20 µM | Potency (OV90) 14.1 µM | Potency (SKOV3) 14.1 µM
